Results from the supplement of paper PMC10849652.
Targets with a hit are over-represented here; the source holds about 7,900 in all. About 0.6% of all pairs of compound and target were hits. Unmarked numbers belong to inactive results.

Legend:
Assay in all cases: log2 fold change, soluble protein after heating vs DMSO (PISA); higher = thermal stabilisation; K562 cells, 10 uM, 30 min; active = over 0.2 and 3.5 SD of the protein, either way, in both replicates (recomputed)
erlotinib = compound: C#Cc1cccc(Nc2ncnc3cc(OCCOC)c(OCCOC)cc23)c1 [erlotinib]
Procedure, shortened: (§1)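 Values are thermal stability changes relative to control samples and are taken from duplicates. They are stated as log2 fold changes. Before quantification by TMTpro 16plex LC-MS/MS with equalised channel sums, K562 cells at 2×10^6 cells/mL were treated with 10 μM compound for 30 min, heated in aliquots for 3 min across 48°C-58°C, pooled, extracted in PBS with 0.5% NP-40 at 4°C, and centrifuged at 21,000xg for 90 min to give the soluble supernatant.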

[1] = compound: C/C(=N\NC(=O)C1=CC(=CC=C1)S(=O)(=O)N2CCOCC2)/C3=C(C=CC(=C3)Cl)O
Procedure, shortened: as §1

[2] = compound: C1=CC(=C(C=C1Cl)C2=NC3=NC=CN=C3C(=N2)NC4=CC=NC=C4)F
Procedure, shortened: as §1

[3] = compound: C1=CC(=CC=C1C2=NC3=C(N2)C=C(C=C3)C(=O)N)OC4=CC=C(C=C4)Cl
Procedure, shortened: as §1

[4] = compound: C1=CC2=C(C=CC(=C2)/C=C\3/C(=O)NC(=NCC4=CC=CS4)S3)N=C1
Procedure, shortened: as §1

[5] = compound: C1=CC2=NC=CN=C2C=C1/C=C/3\C(=O)NC(=O)S3
Procedure, shortened: as §1

[6] = compound: C1=CC=C(C=C1)C2=NC(=C(N2)C3=CC=NC=C3)C4=CC(=C(C=C4)Cl)O
Procedure, shortened: as §1

[7] = compound: C1=CC=C2C(=C1)C3=NNC4=CC=CC(=C43)C2=O
Procedure, shortened: as §1

[8] = compound: C1CCN(C1)C(=O)NC2=CC=CC(=C2)NC3=NC=C(C(=N3)NCCC4=CN=CN4)Br
Procedure, shortened: as §1

[9] = compound: C1CN(CCC1(CC2=CC=C(C=C2)Cl)N)C3=NC=NC4=C3C=CN4
Procedure, shortened: as §1

IRAK-1-4 Inhibitor I = compound: C1COCCN1CCN2C3=CC=CC=C3N=C2NC(=O)C4=CC(=CC=C4)[N+](=O)[O-] [IRAK-1-4 Inhibitor I]
Procedure, shortened: as §1

ibrutinib = compound: C=CC(=O)N1CCC[C@@H](n2nc(-c3ccc(Oc4ccccc4)cc3)c3c(N)ncnc32)C1 [ibrutinib]
Procedure, shortened: as §1

[10] = compound: CC(=O)c1cnc2ccc(-c3cc(Cl)c(O)c(Cl)c3)nc2c1N[C@H]1CC[C@H](CN(C)C)CC1
Procedure, shortened: as §1

ralimetinib = compound: CC(C)(C)Cn1c(N)nc2ccc(-c3[nH]c(C(C)(C)C)nc3-c3ccc(F)cc3)nc21 [ralimetinib]
Procedure, shortened: as §1

[11] = compound: CC(C)(O)CC(=O)NCCn1ccc2ncnc(Nc3ccc(Oc4cccc(C(F)(F)F)c4)c(Cl)c3)c21
Procedure, shortened: as §1

[12] = compound: CC(C)C1=C2N=C(C=C(N2N=C1)NCC3=CC=CC=C3)NCCCCCCN
Procedure, shortened: as §1

[13] = compound: CC(C)C[C@@H](C=O)NC(=O)[C@H](CC(C)C)NC(=O)[C@H](CC(C)C)NC(=O)OCc1ccccc1
Procedure, shortened: as §1

pinometostat = compound: CC(C)N(C[C@H]1O[C@@H](n2cnc3c(N)ncnc32)[C@H](O)[C@@H]1O)[C@H]1C[C@@H](CCc2nc3cc(C(C)(C)C)ccc3[nH]2)C1 [pinometostat]
Procedure, shortened: as §1

[14] = compound: CC1=C(C(CC(=O)N1)C2=CC=C(C=C2)C(F)(F)F)C(=O)NC3=C(C=C4C(=C3)C=NN4)F
Procedure, shortened: as §1

[15] = compound: CC1=C(C2=C(C=C1)C(=O)C3=CC=CC=C3N2CCCN)C
Procedure, shortened: as §1

UniProt Q99627, sequence (Q99627 whole entry, looked up): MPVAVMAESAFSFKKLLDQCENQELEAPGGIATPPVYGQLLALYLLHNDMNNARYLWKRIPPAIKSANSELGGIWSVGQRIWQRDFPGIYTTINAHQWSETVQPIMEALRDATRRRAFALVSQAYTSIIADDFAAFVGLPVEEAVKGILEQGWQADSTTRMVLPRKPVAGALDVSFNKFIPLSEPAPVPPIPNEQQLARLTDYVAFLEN
UniProt Q8N1A6, sequence (Q8N1A6 whole entry, looked up): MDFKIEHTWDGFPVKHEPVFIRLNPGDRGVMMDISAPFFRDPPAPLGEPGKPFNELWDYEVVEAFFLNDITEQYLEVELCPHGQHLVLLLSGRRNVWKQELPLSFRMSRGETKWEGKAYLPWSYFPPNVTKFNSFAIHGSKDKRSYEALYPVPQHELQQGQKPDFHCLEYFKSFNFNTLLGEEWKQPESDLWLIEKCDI
UniProt Q9NXV6, sequence (Q9NXV6 whole entry, looked up): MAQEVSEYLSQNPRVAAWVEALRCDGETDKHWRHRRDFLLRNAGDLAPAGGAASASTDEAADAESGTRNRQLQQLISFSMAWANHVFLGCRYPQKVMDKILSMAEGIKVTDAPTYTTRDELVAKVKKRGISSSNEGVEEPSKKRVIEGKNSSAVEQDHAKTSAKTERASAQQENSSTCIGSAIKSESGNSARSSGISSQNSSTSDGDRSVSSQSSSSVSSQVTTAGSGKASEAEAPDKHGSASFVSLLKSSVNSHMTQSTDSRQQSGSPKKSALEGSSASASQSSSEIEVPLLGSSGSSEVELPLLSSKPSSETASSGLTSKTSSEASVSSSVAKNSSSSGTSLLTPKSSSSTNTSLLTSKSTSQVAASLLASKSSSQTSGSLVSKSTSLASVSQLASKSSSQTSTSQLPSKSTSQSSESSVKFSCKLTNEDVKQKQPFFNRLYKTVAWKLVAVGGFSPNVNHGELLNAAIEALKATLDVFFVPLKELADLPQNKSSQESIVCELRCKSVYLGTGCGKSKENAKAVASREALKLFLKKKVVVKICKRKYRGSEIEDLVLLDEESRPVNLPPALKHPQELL
UniProt Q8N4S0, sequence (Q8N4S0 whole entry, looked up): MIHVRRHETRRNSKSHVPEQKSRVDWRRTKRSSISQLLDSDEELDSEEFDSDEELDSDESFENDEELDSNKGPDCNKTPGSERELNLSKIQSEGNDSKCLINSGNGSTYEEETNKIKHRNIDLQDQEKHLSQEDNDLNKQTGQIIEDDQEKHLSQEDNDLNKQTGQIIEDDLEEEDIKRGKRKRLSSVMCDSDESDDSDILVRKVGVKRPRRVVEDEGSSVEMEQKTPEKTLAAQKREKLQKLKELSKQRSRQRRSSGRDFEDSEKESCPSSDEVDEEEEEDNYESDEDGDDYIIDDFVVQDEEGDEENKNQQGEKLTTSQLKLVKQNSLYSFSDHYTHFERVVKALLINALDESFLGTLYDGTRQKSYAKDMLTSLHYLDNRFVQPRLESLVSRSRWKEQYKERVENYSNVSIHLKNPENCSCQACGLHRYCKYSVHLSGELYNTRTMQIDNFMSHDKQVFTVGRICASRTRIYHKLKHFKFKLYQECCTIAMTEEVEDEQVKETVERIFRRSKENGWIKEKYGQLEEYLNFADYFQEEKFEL
UniProt Q00534, sequence (Q00534 whole entry, looked up): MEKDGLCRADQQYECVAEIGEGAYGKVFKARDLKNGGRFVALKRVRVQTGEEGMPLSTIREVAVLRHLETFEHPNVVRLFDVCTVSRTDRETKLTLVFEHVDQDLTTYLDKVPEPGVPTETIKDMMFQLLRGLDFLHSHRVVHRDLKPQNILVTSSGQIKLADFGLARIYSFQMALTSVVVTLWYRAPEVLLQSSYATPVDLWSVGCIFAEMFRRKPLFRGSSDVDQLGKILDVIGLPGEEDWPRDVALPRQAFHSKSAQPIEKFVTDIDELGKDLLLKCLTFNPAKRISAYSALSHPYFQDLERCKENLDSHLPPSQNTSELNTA
UniProt Q8IWX8, sequence (Q8IWX8 whole entry, looked up): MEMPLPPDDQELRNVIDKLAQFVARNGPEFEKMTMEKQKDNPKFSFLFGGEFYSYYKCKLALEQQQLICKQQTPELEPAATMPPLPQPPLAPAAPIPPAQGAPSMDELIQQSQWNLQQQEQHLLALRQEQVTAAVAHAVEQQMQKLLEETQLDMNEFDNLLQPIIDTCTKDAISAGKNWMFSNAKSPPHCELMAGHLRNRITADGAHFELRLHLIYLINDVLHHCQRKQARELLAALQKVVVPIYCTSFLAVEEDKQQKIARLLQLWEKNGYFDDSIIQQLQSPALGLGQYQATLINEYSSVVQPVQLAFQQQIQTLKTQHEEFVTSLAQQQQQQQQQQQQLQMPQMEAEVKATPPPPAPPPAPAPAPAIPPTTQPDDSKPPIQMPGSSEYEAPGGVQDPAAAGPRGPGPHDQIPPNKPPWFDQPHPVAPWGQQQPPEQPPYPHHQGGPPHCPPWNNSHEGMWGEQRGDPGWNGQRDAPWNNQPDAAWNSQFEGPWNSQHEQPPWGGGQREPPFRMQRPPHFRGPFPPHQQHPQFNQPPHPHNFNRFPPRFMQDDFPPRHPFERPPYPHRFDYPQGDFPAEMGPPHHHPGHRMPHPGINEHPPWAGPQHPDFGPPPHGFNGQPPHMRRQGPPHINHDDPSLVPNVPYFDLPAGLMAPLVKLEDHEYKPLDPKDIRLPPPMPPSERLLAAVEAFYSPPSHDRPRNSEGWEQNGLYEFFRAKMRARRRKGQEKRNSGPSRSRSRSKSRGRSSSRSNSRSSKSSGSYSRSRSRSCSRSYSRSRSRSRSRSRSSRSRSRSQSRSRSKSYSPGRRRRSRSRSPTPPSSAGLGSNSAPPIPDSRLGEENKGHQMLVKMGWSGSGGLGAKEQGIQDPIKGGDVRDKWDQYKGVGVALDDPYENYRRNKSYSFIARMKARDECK
UniProt Q96G23, sequence (Q96G23 whole entry, looked up): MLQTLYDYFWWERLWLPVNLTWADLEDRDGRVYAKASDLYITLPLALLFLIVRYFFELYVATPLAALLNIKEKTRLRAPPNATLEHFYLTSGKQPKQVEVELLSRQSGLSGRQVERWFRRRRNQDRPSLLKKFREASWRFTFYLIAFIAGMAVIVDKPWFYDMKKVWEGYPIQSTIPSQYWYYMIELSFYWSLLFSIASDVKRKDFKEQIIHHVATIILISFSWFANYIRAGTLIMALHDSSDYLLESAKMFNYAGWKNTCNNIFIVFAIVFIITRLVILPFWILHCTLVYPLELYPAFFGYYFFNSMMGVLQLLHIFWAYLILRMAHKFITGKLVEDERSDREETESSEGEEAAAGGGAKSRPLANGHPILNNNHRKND
UniProt Q8N163, sequence (Q8N163 whole entry, looked up): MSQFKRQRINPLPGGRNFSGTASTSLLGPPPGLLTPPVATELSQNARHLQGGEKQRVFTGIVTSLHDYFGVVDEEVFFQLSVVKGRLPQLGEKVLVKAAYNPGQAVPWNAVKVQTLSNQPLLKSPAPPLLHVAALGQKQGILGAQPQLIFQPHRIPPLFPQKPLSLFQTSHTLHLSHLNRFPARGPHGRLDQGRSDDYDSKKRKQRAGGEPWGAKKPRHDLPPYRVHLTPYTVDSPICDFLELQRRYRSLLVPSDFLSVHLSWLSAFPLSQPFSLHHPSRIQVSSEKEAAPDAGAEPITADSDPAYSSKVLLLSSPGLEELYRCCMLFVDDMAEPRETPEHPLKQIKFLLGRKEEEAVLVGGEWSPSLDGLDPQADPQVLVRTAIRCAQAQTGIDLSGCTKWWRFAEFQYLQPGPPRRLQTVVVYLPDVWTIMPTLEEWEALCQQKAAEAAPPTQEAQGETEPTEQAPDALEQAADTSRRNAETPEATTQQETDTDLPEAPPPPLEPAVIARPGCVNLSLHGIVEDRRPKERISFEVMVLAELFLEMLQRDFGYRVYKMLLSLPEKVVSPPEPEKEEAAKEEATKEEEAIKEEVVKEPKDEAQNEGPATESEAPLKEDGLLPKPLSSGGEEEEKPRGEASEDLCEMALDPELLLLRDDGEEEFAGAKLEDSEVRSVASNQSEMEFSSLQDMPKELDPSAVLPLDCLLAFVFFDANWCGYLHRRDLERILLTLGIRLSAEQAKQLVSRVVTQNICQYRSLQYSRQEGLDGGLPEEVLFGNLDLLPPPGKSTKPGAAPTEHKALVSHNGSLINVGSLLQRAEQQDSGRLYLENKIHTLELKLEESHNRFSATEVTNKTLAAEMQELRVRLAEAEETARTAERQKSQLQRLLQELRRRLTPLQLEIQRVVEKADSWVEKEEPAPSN
UniProt Q00587, sequence (Q00587 whole entry, looked up): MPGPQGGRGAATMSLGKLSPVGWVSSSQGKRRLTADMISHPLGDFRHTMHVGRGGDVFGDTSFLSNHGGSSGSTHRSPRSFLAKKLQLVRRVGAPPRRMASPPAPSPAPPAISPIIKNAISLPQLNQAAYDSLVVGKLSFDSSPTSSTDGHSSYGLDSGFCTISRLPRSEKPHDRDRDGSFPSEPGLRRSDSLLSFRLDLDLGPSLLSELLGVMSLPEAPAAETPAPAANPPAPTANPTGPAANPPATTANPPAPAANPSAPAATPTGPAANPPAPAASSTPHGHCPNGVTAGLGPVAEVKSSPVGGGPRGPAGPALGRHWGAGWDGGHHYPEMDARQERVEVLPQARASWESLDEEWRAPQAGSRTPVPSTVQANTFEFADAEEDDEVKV
UniProt P14854, sequence (P14854 whole entry, looked up): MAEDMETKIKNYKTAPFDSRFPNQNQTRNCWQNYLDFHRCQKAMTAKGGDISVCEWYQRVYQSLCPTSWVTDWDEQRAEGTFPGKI
UniProt P41208, sequence (P41208 whole entry, looked up): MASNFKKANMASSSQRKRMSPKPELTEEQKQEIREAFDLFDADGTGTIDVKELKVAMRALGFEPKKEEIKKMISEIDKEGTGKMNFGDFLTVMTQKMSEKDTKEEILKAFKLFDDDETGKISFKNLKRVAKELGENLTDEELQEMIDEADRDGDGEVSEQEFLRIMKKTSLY
UniProt P61024, sequence (P61024 whole entry, looked up): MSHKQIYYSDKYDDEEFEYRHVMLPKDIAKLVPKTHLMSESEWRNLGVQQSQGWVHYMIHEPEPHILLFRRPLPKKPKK

Target | log2 fold change (erlotinib) | log2 fold change [1] | log2 fold change [2] | log2 fold change [3] | log2 fold change [4] | log2 fold change [5] | log2 fold change [6] | log2 fold change [7] | log2 fold change [8] | log2 fold change [9] | log2 fold change (IRAK-1-4 Inhibitor I) | log2 fold change (ibrutinib) | log2 fold change [10] | log2 fold change (ralimetinib) | log2 fold change [11] | log2 fold change [12] | log2 fold change [13] | log2 fold change (pinometostat) | log2 fold change [14] | log2 fold change [15]
C4orf33 (UniProt Q8N1A6) | -0.026 | 0.023 | 0.052 | 0.138 | 0.072 | -0.287 (active) | -0.092 | 0.016 | 0.017 | 0.06 | 0.038 | 0.137 | -0.049 | -0.073 | 0.005 | -0.076 | 0.032 | 0 | -0.01 | -0.03
CCAR2 isoform 2 (UniProt Q8N163) | 0.027 | 0.063 | 0.033 | -0.014 | 0.071 | 0 | 0.014 | -0.039 | 0.001 | 0.007 | -0.111 | -0.061 | -0.037 | 0.027 | -0.222 | -0.477 (active) | -0.004 | -0.039 | 0.111 | -0.252
CKS1B (UniProt P61024) | -0.014 | 0 | 0.028 | -0.013 | 0.044 | 0.029 | 0.11 | -0.045 | -0.012 | 0.034 | -0.011 | -0.008 | -0.127 | 0.222 (active) | 0.001 | 0.027 | -0.031 | -0.044 | 0.036 | 0.054
CHERP (UniProt Q8IWX8) | 0.083 | 0.065 | 0.014 | 0.053 | -0.03 | 0.09 | 0.026 | -0.036 | -0.084 | -0.113 | -0.091 | -0.069 | -0.317 (active) | 0.013 | -0.074 | -0.097 | 0.048 | 0.021 | 0.122 | -0.079
COX6B1 (UniProt P14854) | 0.027 | 0.011 | 0.247 | -0.045 | 0.118 | 0.048 | 0 | -0.037 | -0.003 | -0.019 | -0.046 | -0.038 | -0.013 | -0.144 | -0.103 | 0.038 | -0.01 | 0.017 | 0.045 | 0.103
CNDP2 (UniProt Q96KP4) | 0.035 | -0.099 | 0.058 | 0.022 | 0.091 | -0.024 | 0.064 | 0.058 | 0.023 | 0.072 | 0.098 | 0.002 | -0.01 | 0.07 | -0.005 | -0.011 | -0.029 | -0.035 | -0.011 | 0.042
COPS8 (UniProt Q99627) | 0.033 | 0.032 | -0.005 | -0.002 | 0.081 | 0.008 | 0.012 | -0.042 | -0.04 | 0.015 | -0.006 | 0.039 | -0.011 | -0.042 | 0.031 | 0.043 | 0.027 | -0.021 | -0.006 | 0.13
CERS2 (UniProt Q96G23) | 0.032 | 0.001 | 0.013 | 0.007 | 0.004 | 0.033 | 0.01 | -0.025 | 0.074 | 0.087 | 0.06 | -0.013 | 0.125 | -0.026 | -0.176 | -0.425 (active) | 0.034 | 0.042 | 0.003 | -0.04
CDKN2AIP (UniProt Q9NXV6) | 0.017 | -0.018 | 0 | 0.056 | 0.018 | 0.009 | 0.036 | 0.007 | -0.006 | -0.021 | -0.057 | 0.039 | 0.062 | 0.059 | 0.01 | 0.056 | -0.04 | 0.032 | -0.056 | 0.241 (active)
CETN2 (UniProt P41208) | 0.121 | -0.015 | -0.002 | 0.017 | -0.058 | 0.03 | -0.058 | -0.113 | 0.039 | 0.049 | -0.067 | 0.006 | -0.019 | -0.012 | 0.074 | 0.17 | 0.043 | 0.011 | 0.075 | -0.045
CCDC82 (UniProt Q8N4S0) | -0.08 | 0.035 | 0.011 | -0.026 | -0.01 | 0.046 | -0.022 | -0.092 | -0.004 | 0.022 | -0.041 | 0.022 | -0.07 | -0.023 | 0.012 | 0 | 0.028 | -0.019 | 0.108 | -0.65 (active)
CELF2 isoform 3 (UniProt O95319) | -0.042 | -0.044 | 0 | 0.045 | 0.004 | 0.047 | 0.021 | 0.064 | -0.022 | 0.086 | 0.009 | -0.022 | 0.009 | 0.055 | -0.003 | -0.015 | 0.249 | -0.047 | -0.027 | 0.418 (active)
CDC42EP1 (UniProt Q00587) | 0.09 | 0.063 | 0.006 | 0.115 | 0.136 | -0.011 | -0.005 | -0.086 | -0.133 | -0.001 | 0.097 | 0.086 | -0.527 (active) | 0.076 | -0.104 | -0.43 (active) | -0.009 | -0.043 | -0.054 | -0.055
CSTF2 (UniProt P33240) | 0.032 | -0.002 | -0.011 | 0.017 | 0.017 | 0.051 | -0.076 | 0.023 | 0.033 | -0.061 | 0.011 | 0.008 | 0.057 | -0.006 | 0.025 | 0.093 | -0.006 | -0.008 | 0 | 0.169
CDK6 (UniProt Q00534) | -0.035 | 0 | -0.053 | 0.02 | 0.027 | 0.018 | -0.031 | 0.04 | 0.017 | -0.034 | -0.014 | 0.031 | 0.107 | 0.009 | -0.009 | -0.026 | 0.086 | 0.062 | 0.02 | -0.019
CPT2 (UniProt P23786) | -0.096 | -0.087 | 0.068 | 0.636 | 0.07 | 0.076 | 0.163 | 0.066 | 0.004 | 0.23 | 0.101 | 0.095 | 0.201 | -0.079 | -0.704 (active) | -0.488 | 0.16 | -0.145 | -0.051 | 0.256
